# RORgamma inh: ROR gamma (mouse) transcription inhibition | Drosophila S2 Gal4-RORgamma UAS-luciferase reporter, 20 h | 310,000 tested, 5.4% active | Potency, µM (highest dose often 53.6 µM), hits mostly inhibitors | P51450 | AID 2551; also: nearly all actives have a fitted effect of over 60% in size
# Target sequence (P51450 whole entry, looked up, the tested form may be a part): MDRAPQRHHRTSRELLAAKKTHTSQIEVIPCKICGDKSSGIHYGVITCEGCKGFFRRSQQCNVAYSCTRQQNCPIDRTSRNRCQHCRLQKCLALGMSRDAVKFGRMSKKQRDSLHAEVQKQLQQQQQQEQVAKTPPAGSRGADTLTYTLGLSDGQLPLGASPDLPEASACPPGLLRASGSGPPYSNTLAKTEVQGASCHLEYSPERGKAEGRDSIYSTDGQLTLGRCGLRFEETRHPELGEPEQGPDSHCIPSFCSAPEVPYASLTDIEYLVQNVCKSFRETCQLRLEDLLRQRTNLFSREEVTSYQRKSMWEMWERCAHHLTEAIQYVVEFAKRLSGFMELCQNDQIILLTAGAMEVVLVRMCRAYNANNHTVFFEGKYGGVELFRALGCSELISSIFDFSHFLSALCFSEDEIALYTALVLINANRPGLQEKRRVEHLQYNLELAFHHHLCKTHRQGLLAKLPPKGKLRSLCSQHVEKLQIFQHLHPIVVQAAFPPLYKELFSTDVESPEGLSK
#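 Using a luciferase readout, inhibitors were identified by reduced reporter activity in Drosophila cells coexpressing a copper-inducible Gal4–ROR gamma fusion and UAS-driven Photinus luciferase, incubated 20 hr after 700 uM copper sulfate.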
# TDP1 cell noCPT: qHTS for Inhibitors of human tyrosyl-DNA phosphodiesterase 1 (TDP1): qHTS in cells in absence of CPT; DT40 Tdp1-/- hTDP1 cells, no CPT, ATP luminescence, 48 h; 420,000 tested, 15% active; Potency, µM (titrated, usually from 46.2 µM), actives largely listed as inhibitors; also: nearly all actives have a fitted effect of over 55% in size
#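 Readout: luminescence from CellTiter-Glo after 30 min in the dark at RT. Cells: DT40 Tdp1-/- with stable hTDP1, 400/well. Exposure: compounds alone, ≥48 hr, 37 °C.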
# LDHA inh: LDHA (human) enzyme inhibition; P00338; purified LDHA, NADH/diaphorase-resazurin fluorescence; stronger effect = lower value; activity change, % (values are at about 110 or 230 µM); 480,000 tested, 0.15% active; in the data active = activity change below about -30%; inconclusive = mostly about -25% to -30%
#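 LDH5 2 nM; NADH 0.06 mM, pyruvate 0.2 mM; 200 mM Tris pH 7.4, EDTA, Tween-20; 5 min RT. Detection: diaphorase 0.133 mg/mL + resazurin 37 µM, fluorescence ex540/em590 at 0 and 20 min; normalized to enzyme-free and DMSO wells.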
# DT40 TDP1 CPT: growth inhibition of DT40 Tdp1-/-;hTDP1 cells with camptothecin (screen for TDP1 inhibitors); chicken DT40 Tdp1-/-;hTDP1 cells + 20 nM CPT, ATP luminescence, 48 h; Potency, µM (top dose mostly 46.2 µM), actives largely listed as inhibitors; 420,000 tested, 12% active; also: nearly all actives have a fitted effect of over 55% in size
#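 Cell growth measured by CellTiter-Glo luminescence after a minimum 48 h, 37 C compound exposure with 20 nM CPT in Tdp1-knockout DT40 cells stably expressing hTDP1, seeded 400/well; qHTS titration format.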
# IL-1B inflam inh: inhibitors of inflammasome signaling (IL-1 beta secretion) | THP-1 LPS/ATP IL-1B secretion, AlphaLISA, 16 h; stronger effect = lower value | activity change, % at 57.5 µM | 360,000 tested, 4.7% active | AID 743279; in the data active = activity change below about -50%; inconclusive = mostly about -30% to -49%
#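 THP-1 cells pretreated 1 hr with compounds (up to 57.5 uM final), then stimulated with LPS (250 ng/mL final) plus ATP (1.25 mM final); secreted IL-1B measured by AlphaLISA after 16 hr, decreased signal indicating inhibition.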
# VP16 counter: counter-screen for ROR gamma inhibitors: Gal4-VP16 reporter | 310,000 tested, 3.5% active | Potency, µM (highest dose often 53.6 µM), hits mostly inhibitors | Drosophila S2 Gal4-VP16 UAS-luciferase, luminescence, 20 h;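 also: Gal4-VP16 expression switched on by copper sulfate through the metallothionein promoter; nearly all actives have a fitted effect of over 50% in size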
# Hits are given with their value; - = inactive; ? = inconclusive; . = no result given; [ ] = dose if it differs, or a comment. Hits are enriched below; roughly 18% of the tested compounds scored in any of these assays. Unless noted, calls follow the shape of the dose curve; as a rule, active = well fitted curve in the direction sought with a large enough effect; inconclusive = small, poorly fitted or top-dose-only effect, or another doubt; inactive = no such curve, though single readings can be large; an effect the other way counts as inactive or inconclusive.
SMILES,RORgamma inh,TDP1 cell noCPT,LDHA inh,DT40 TDP1 CPT,IL-1B inflam inh,VP16 counter
COc1cccc(CN2CCC2(C)C(=O)Nc2cnc3ccccc3c2)c1F (stereo unspecified),.,18µM,-,?,-,.
O=C(CN1CCN(S(=O)(=O)N2CCCCC2)CC1)Nc1ccc(Br)cc1,.,16µM,-,?,-,.
COc1ccc(C2(CNC(=O)C(=O)Nc3ccccc3C)CCCC2)cc1OC,.,18µM,-,23µM,.,.
NNC(=O)CNC(c1ccccc1)c1cc(Br)ccc1NC(=O)c1ccc(Br)cc1 (stereo unspecified),-,-,-,?,-62.5,-
COC/C=C/C1=CC2=CC(=O)C(C)(OC(=O)c3cnc4ccccc4n3)C(=O)C2=CN1c1ccc(CO)cc1 (stereo unspecified),-,.,.,.,.,-
CN(C(=O)COC(=O)c1ccc(F)c(Cl)c1)c1ccc(F)cc1,.,.,-,.,.,.
COc1ccc(S(=O)(=O)N(C)C)cc1NC(=O)c1ccc2c(c1)OCCO2,.,-,-,-,-57,.
O=C(/C(N=Nc1cccc(C(F)(F)F)c1)=C(/O)c1cccs1)C(F)(F)F,?,21µM,-,?,-62,?
COC(=O)c1cccc(NC(=O)CN(C)Cc2nc3ccccc3c(=O)[nH]2)c1,.,.,-,.,.,.
COc1nc(C(=O)NCC(=O)NC(C)(C)C)cc2ccccc12,.,.,-,.,.,.
O=C(N/N=C/c1ccccn1)c1cc(-c2ccccc2)nc2ccccc12,0.501µM,16.4µM,-,?,-,0.794µM
O=C(Nc1ccc(Br)cc1)Nc1ccccc1Cl,-,10µM,-,15µM,?,-
NC(N)=Nc1nc(-c2ccc3ccccc3c2)cs1,.,.,-,.,.,.
O=C(COC(=O)c1cc(S(=O)(=O)N2CCOCC2)c(Cl)cc1Cl)NC1CC1,.,-,-,-,-96.7,.
O=C(N/N=C\c1ccc([N+](=O)[O-])s1)C1COc2ccccc2O1 (stereo unspecified),3.5µM,5.8µM,-,2.9µM,-53,2.8µM
COc1ccc(C(=O)C(CCC(CNC(C)(C)C)C(=O)c2ccc(OC)cc2)CNC(C)(C)C)cc1 (stereo unspecified),?,5.2µM,-,5.2µM,-101,13µM
COc1ccccc1CCn1c(=O)c(-c2cccc(F)c2)nc2cncnc21,-,-,.,-,.,-
Cc1ccccc1C(=O)OCC1CCC[N+]2(C)CCCCC12 (stereo unspecified),.,.,-,.,.,.
CCSc1nnc(NC(=O)C2Cc3ccccc3CN2C(=O)c2ccco2)s1 (stereo unspecified),10µM,-,-,-,-,?
CCC(CC)NC(=O)COC(=O)c1ccc2ccccc2n1,.,.,-,.,.,.
CC(=O)c1ccc(NC(=O)C(C)Oc2cccc(F)c2)cc1 (stereo unspecified),.,.,-,.,.,.
CNc1cc(CSC)nc(SCc2ccc(Cl)cc2Cl)n1,-,?,-,?,?,-
CCOc1ccc(C(=O)c2cn(CC(=O)Nc3ccc4c(c3)OCO4)c3ccc(OC)cc3c2=O)cc1,.,?,-,?,.,.
CC1CCc2c(sc(NC(=O)C(C)C)c2C#N)C1 (stereo unspecified),.,.,-,.,.,.
CN(C)C(=O)N1CCC(C(=O)N2CCCC(C(=O)c3ccc(C(C)(C)C)cc3)C2)CC1 (stereo unspecified),?,16µM,-,?,-,-
SMILES,RORgamma inh,TDP1 cell noCPT,LDHA inh,DT40 TDP1 CPT,IL-1B inflam inh,VP16 counter
Cc1ccc(Sc2c(C)nn(C(=O)C3CC3)c2C)cc1,?,-,-,?,-,?
CC(C)=C1SC(N2CCN(c3cccc(Cl)c3)CC2)=NC1=O,-,?,-,?,-58.9,-
O=C(Nc1nc2c(s1)CCCC2)c1nn(Cc2ccccc2)c(=O)c2ccccc12,-,23µM,-,?,-,-
O=S(=O)(c1ccc(NC(=S)N2CCN(c3ccc(O)cc3)CC2)cc1)N1CCOCC1,-,12µM,-,?,-,-
CNC(=O)CNC(=O)c1cc2ccccc2oc1=O,.,.,-,.,.,.
O=c1c(Cl)c(Cl)cnn1Cc1nnc(-c2ccccc2Br)o1,?,1.8µM,-,4.1µM,-96,?
CCN(CC)S(=O)(=O)c1ccc(Cl)c(C(=O)Nc2ccc(Cl)cc2[N+](=O)[O-])c1,?,4.61µM,-,5.8µM,?,?
Cc1cc(C)cc(Nc2cc(C(=O)NC3CCC(C)CC3)c3ccccc3n2)c1 (stereo unspecified),.,9.2µM,-,?,.,.
COc1ccc(N2CCN(C(=O)CCc3ccccc3OC)CC2)cc1,-,?,-,?,-,-
CCc1ccc(Nc2sc(C(=O)c3ccc(F)cc3)c(N)c2S(=O)(=O)c2ccccc2)cc1,.,?,-,?,.,.
Cc1ccc(-n2nc3c(c2NC(=O)/C=C\c2ccc4c(c2)OCO4)CSC3)c(C)c1,-,-,-,-,?,-
COc1cc(-c2noc(CCC(N)=O)n2)cc(OC)c1OC,-,.,.,.,.,-
COc1ccc(C2CC(=O)c3c([nH]c(C(=O)OC4CCC(C)CC4)c3C)C2)cc1OC (stereo unspecified),.,-,-,?,.,.
COc1ccc(C2=NN(CN3C(=O)C(=O)c4ccccc43)C(c3cccc([N+](=O)[O-])c3)C2)cc1 (stereo unspecified),-,?,-,?,-66,-
COc1ccc(-c2ccc(CN3C(CC(C)C)C(=O)N(Cc4cn(CC5CCCCC5)nn4)CCS3(=O)=O)cc2)cc1OC (stereo unspecified),.,21µM,-,23µM,-,.
Cc1ccc(NC(=O)CC(=O)Nc2ccc(C)c(C)c2)cc1C,-,-,-,-,-,-
O=c1c2ccccc2nc(COc2ccccc2)n1/N=C/c1cn[nH]c1-c1ccccc1,-,16.4µM,-,20.6µM,-,-
Cc1nnc(SCC(=O)Nc2ccccc2)c2ccccc12,-,?,-,-,-102,?
Clc1cccc(Nc2ncnc3onc(-c4cccc(Cl)c4)c23)c1,.,.,-,.,.,.
CN(C)c1ccc(-c2cc(C3C4C=CCCC4(C)C(=O)N3Cc3ccccc3)ccc2F)cc1 (stereo unspecified),-,.,.,.,.,-
OCCN(CCO)c1ccc2ccccc2c1,-,-,-,-,-,-
COc1cccc(CNc2ccc(N3CCCCC3)cc2)c1OC,?,?,-,25.9µM,-,?
COc1ccc(C(=O)Nc2ccc(-c3cc4ccccc4oc3=O)c(C)c2)cc1Br,.,?,-,?,.,.
COc1ccc(-c2c3c(nc4sc(C(=O)Nc5ccccc5)c(N)c24)CCC3)cc1,.,?,-,-,?,.
CC1(C)Cc2c(c(N3CCOCC3)nc3sc4c(NN)ncnc4c23)CS1,7.9µM,?,-,?,-,7.1µM

# Source: PubChem (National Center for Advancing Translational Sciences (NCATS))
